# Shown is part of a subset that was picked to be rich in hits.
# Pf Dd2 growth = blocks in vitro growth of P. falciparum Dd2; P. falciparum Dd2 growth, SYBR Green, 72 h; Potency, µM (series often up to 28.9 µM), inactives show at the top dose activity, negative = inhibition, hits mostly inhibitors; 120,000 tested, 4.3% active; AID 1347417; active = well fitted inhibition curve with a large enough effect;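 also: plate controls were DMSO vehicle for no effect and reference drug for full effect; nearly all actives have a fitted effect of over 65% in size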
#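 Readout: SYBR Green fluorescence, 485 nm excitation, 535 nm emission, after ~16 h lysis at 37C. Before that, Dd2-infected red cells (2.5% hematocrit) grew 72 h with compound, 29 uM top final concentration.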
# Numbers without * were called inactive; i = inactive; [ ] = another dose, or the depositor's remark. Potency is read from the fitted curve at half-maximal effect.
SMILES,Pf Dd2 growth
CCC1Oc2ccc(NC(=O)Cc3ccccc3)cc2CN(Cc2cccc(OC)c2)C1=O (stereo not drawn),-17.6%
CC1CCCCN1C(=O)c1ccc2c(c1)N(Cc1cccc(Cl)c1)C(=O)c1ccccc1S2=O (stereo not drawn),-12.4%
Cc1ccc(-c2nnc(C3CN(C(=O)c4ccnn4C)CC34CCOCC4)o2)cc1 (stereo not drawn),i
C[S+](=O)([O-])CCn1ncc2cc(OCc3cccc(-c4ccccc4O)c3)ccc21,7.94µM*
CC(C)NC(=O)c1ccc2c(c1)N(Cc1cccc(Cl)c1)C(=O)c1ccccc1S2=O (stereo not drawn),23.2%
OC1CC(c2cc(NCCc3nc(Cc4ccccc4)no3)ncn2)C1 (stereo not drawn),8.8%
CC1CCC2(CC1)NC(=O)N(CC(=O)Nc1ccccc1F)C2=O (stereo not drawn),39.8%
CCCn1cc(-c2ccncc2)cc1C(=O)N1CCN(C)CC1,i
COCC(=O)NCCc1noc(-c2ccccc2)n1,-5.2%
O=C1CCN(S(=O)(=O)c2ccccc2)CCCC(C(=O)N2CCOCC2)CCN1 (stereo not drawn),-7.8%
Cc1ccc(NC(=O)c2ccc(-c3cccc(Cl)c3C)o2)cc1,20.3%
CCc1ccccc1N(C)C(=O)Nc1cn(CC(C)C)c(=O)c2ccccc12,8.91µM*
COc1ccc(-c2ccc(COc3ccc4c(cnn4CCC(=O)O)c3)cc2)c(Cl)c1,i
CC1=C[C@@H](CN2CCCCC2)[C@H](C(C)C)C[C@H]1Cc1nnc(-c2cncn2C)o1,7.94µM*
COc1ccc(CN2CC(OCc3cccnc3)CN(C(=O)c3ccccn3)CC2=O)cc1 (stereo not drawn),9.0%
Cc1ccc2nc(N(Cc3cccnc3)C(=O)c3ccc4c(c3)OCCO4)sc2c1,i
CCc1nc2c(c(-c3ccc(Cl)cc3)n1)CCN(Cc1ccc(C(F)(F)F)cc1)CC2,i
CN1C[C@H]2CN(Cc3ccc(C(=O)O)cc3)CCN2C1=O,-5.5%[44.1 µM]
O=C(c1ccc(F)cc1)n1nc(-c2ccccc2)nc1NCc1ccc(F)cc1,-14.5%
CC(C)C1=NOC2(CCN([S+](=O)([O-])c3cccc(C(F)(F)F)c3)C2)C1 (stereo not drawn),-6.3%
COc1cccc(C(=O)N2CC(C(=O)NCCc3ccncc3)C3(CCOCC3)C2)c1 (stereo not drawn),-0.7%
Cc1noc(C2CCCCCN2C(=O)c2ccoc2)n1 (stereo not drawn),27.4%
COCc1cn(C[C@H]2CC3CCN2C[C@@H]3C(=O)Nc2ccccc2)nn1 (stereo partly drawn),28.3%[44.1 µM]
CCc1ccc(S(=O)(=O)c2cn(C)c3cc(OC)c(OC)cc3c2=O)cc1,i
CCc1ccc(CNC(=O)c2nn(-c3ccc(C)cc3)c(=O)c3c2c2ccccc2n3C)cc1,3.1%
SMILES,Pf Dd2 growth
CCCS(=O)(=O)N1CCC(c2noc(-c3ccccc3)n2)C1 (stereo not drawn),21.7%[5.79 µM]
O=C1NCCCCCCN(C(=O)C2CC2)[C@H]2C[C@H](C(=O)N3CCc4ccccc4C3)C[C@@H]12,i
CCCOc1nccnc1NC1CCN(C(=O)c2ccncc2)CC1,91.1%[5.79 µM]
CCN1C(=O)C2CC3(CCN(C(=O)c4nn(C)c5ccccc45)CC3)CN2C1=O (stereo not drawn),-7.0%
O=C(NCc1cccs1)c1ccc2c(c1)sc1nc(-c3ccc(F)cc3)cn12,-11.7%
CC1=C(C(=O)Nc2ccc(C)cc2C)C(c2cccs2)n2nc(SCc3cccc(C)c3)nc2N1 (stereo not drawn),-6.8%
O=C(c1cc(-c2ccc(Br)cc2)n[nH]1)N1CCN(S(=O)(=O)c2ccc(Br)s2)CC1,8.91µM*
Cc1cccc(CN2CCC3(CC2)Cc2ccccc2CNC3=O)n1,-9.2%
COc1ccc(C(=O)N2CCC3(CC2)COc2ccccc2C(=O)N3)cc1,2.24µM*
COCCN1C(=O)c2ccccc2C(C(=O)NCc2ccc(OC)cc2)C12CCCC2 (stereo not drawn),-12.7%
CN1CCC([C@@H]2CN(S(=O)(=O)c3ccc4c(c3)CCC4)C[C@H]2C(N)=O)CC1,9.4%
O[C@]12CCNC[C@H]1CN(Cc1ccc(C(F)(F)F)cc1F)CC2,-27.5%
COc1ccc(-c2ncc3c(n2)OCCN(Cc2ccccc2)C3=O)cc1,1.26µM*
O=S(=O)(NC[C@H]1COCc2nc3cccnc3n21)c1ccc(Cl)cc1,i
OC[C@@H]1CNC[C@H]1C1CCN(Cc2cccc(C(F)(F)F)c2)CC1,i
COc1ccc(-c2n[nH]c3c2CC(=O)N(CC2CC2)C3)cc1OC,2.1%[44.1 µM]
CCS(=O)(=O)Nc1ccc(C2(C(=O)NCc3ccc(F)cc3F)CCCCC2)cc1,i
CCOCc1nc(C2CCCN(C(=O)c3ccc(OC)cc3)C2)no1 (stereo not drawn),i
CS(=O)(=O)N1CCN2C(=O)N(Cc3ccc(F)cc3)C[C@H]2C1,-5.2%[44.1 µM]
COc1ccc(CNC(=O)C[C@@H]2CCNC[C@@H]2Cc2cc(-c3ccc(F)cc3)on2)cc1,-1.6%
COc1ccc(-n2ncc(C(=O)N3CCN(c4cc(C)ccc4C)CC3)c2C2CCN(C(=O)OC(C)(C)C)CC2)cc1,24.8%
O=C(Nc1ccsc1)N[C@H]1C[C@H]2C(=O)NC[C@@H](CCC(=O)N3CCc4ccccc43)N2C1,-18.3%
COc1ccc(S(=O)(=O)N2C[C@@H]3C[C@H](C2)c2ccc(NS(=O)(=O)c4cccs4)c(=O)n2C3)cc1,2.7%
COCCN1CCC2(CCC1=O)CN(CCC(=O)N1CCCC1)CCN2C (stereo not drawn),-2.2%
O=C(Cc1ccc2c(c1)OCO2)N1CCNc2cnc(Nc3cccc(F)c3)nc2C1,-2.8%[44.1 µM]
SMILES,Pf Dd2 growth
CCOc1ccccc1C(=O)N1CCC2(CC1)NC(=O)N(c1cccc(Cl)c1)N2,i
O=c1c2c(n(Cc3ccccc3)n1-c1ccccc1)CN(Cc1ccc3[nH]ccc3c1)CC2,3.16µM*
COc1ccccc1-c1nc(C2CC(=O)N(C3CCCCC3)C2)no1 (stereo not drawn),i
CCOc1ccc(-c2cn3c(n2)sc2cc(C(=O)NCCC4=CCCCC4)ccc23)cc1,7.08µM*
Cc1ccccc1C(=O)N1CCCC(c2nn(-c3ccc(F)cc3)c(=O)[nH]2)C1 (stereo not drawn),i
CC1CCCCN1C(=O)CSc1nc(-c2ccccc2)no1 (stereo not drawn),10µM*
CCCOC(=O)c1c(NC(=O)C(C)Sc2nc(-c3ccccc3)cc(C(F)(F)F)n2)sc(C(=O)N(C)C)c1C (stereo not drawn),1.12µM*
CCc1cn(C[C@H](NC(=O)Cc2ccccc2)C(=O)O)c(=O)[nH]c1=O,15.7%[44.1 µM]
COc1cc2c(=O)c(C(=O)c3ccc(C)c(C)c3)cn(Cc3ccc(F)cc3)c2cc1OC,4.47µM*
CS(=O)(=O)N1CCCN(Cc2cn[nH]c2-c2ccc(F)cc2)CCNC(=O)CC1c1ccccc1 (stereo not drawn),i
Cc1cccc(C(=O)NCCc2noc(-c3cccnc3)n2)c1,-5.4%
CNC(=O)CN1CCCCC1C(=O)Nc1cccc(-c2cccc(OC)c2)c1 (stereo not drawn),i
Cc1cc(C)c(NC(=O)Cn2ccn3nc4c(c3c2=O)CCCC4)c(C)c1,21.7%
CC(C)=CCO[C@H]1CCOC[C@H]1NC(=O)CCc1ccc(=O)[nH]n1,-21.0%
